Laboratory results published in PubChem BioAssay (NCI).
This is part of a sample that, as a whole, favours compounds with a hit. Of some 79,000 tested, about 15% had one in any assay. Unmarked numbers belong to inactive results. Active and inactive are the calls of the source. No stated cut-off is given here; in the data, active means growth inhibition above about 70%; inactive means the rest.

Test: NCI Yeast Anticancer Drug Screen. Data for the mgt1 strain (AID 153)
Details: S. cerevisiae mgt1 mutant growth inhibition, hits give high values
Method: Growth inhibition of yeast strains with defined genetic alterations is measured as a screen for potential anti-cancer activity. Selected strains with alterations in DNA damage repair or cell cycle control were exposed to compounds and growth inhibition was measured relative to vehicle treated controls. The strain used in this assay is mgt1

| SMILES | growth inhibition (at 1.2 µM) [%] | growth inhibition (at 3.7 µM) [%] | growth inhibition (at 11.0 µM) | growth inhibition (at 33.0 µM) | growth inhibition (at 100.0 µM) |
| --- | --- | --- | --- | --- | --- |
| O=C(NCCCNCCN1C(=O)c2cccc3cc([N+](=O)[O-])cc(c23)C1=O)c1cc(-c2ccccc2)nc2ccccc12 | -1 | 0 | -1% | 8% | 99% (active) |
| C[C@]12CC[C@H](O)CC1=CC[C@@H]1C2CC[C@]2(C)C(=O)NC(=O)CC12 (stereo not given in full) | -41 | -16 | 79% (active) | 94% (active) | 96% (active) |
| O=C1N=C2SC=C(NC(=S)Nc3ccccc3)N2NC12c1ccccc1-c1ccccc12 | 6 | 6 | 30% | 77% (active) | 88% (active) |
| CCCC(=O)Oc1c(C)cc([N+](=O)[O-])cc1[N+](=O)[O-] | 3 | 11 | 56% | 99% (active) | 86% (active) |
| O=C(COC(=O)c1ccccc1)c1ccc(Br)cc1 | 5 | 13 | 22% | 99% (active) | 98% (active) |
| C#CCN(Cc1ccc2nc(N)[nH]c(=O)c2c1)c1ccc(C(=O)NC(CCC(=O)O)C(=O)O)cc1 (stereo not given) | -29 | -23 | -27% | 17% | 34% |
| CC[N+]1(C)CCC(O)(c2ccc(OC)cc2)C(C(=O)c2ccc(OC)cc2)C1 (stereo not given) | -39 | -52 | -54% | -54% | -44% |
| Oc1cccc2cc(Cl)cnc12 | -18 | -22 | 3% | 97% (active) | 98% (active) |
